Records with an inconclusive call do not appear. Where a call stands in place of a potency, no number is given. The source made the active and inactive calls. The call rests on the fitted dose curve; in most records, active means well fitted activation curve with a large enough effect; inconclusive means small, poorly fitted or top-dose-only effect; inactive means no such curve, though single readings can be large or run the other way.
test: qHTS Assay for Identifying a Potential Treatment of Ataxia-Telangiectasia: Hit Validation; conditions: Ataxia-telangiectasia cell-based hit validation qHTS, in ATM-null A-T patient fibroblasts; series mostly up to 76.9 µM;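 further: phospho-KAP1 level by AlphaLISA as a proxy for ATM-like kinase activity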
Procedure, shortened: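 hTERT-immortalized A-T patient fibroblasts (F2112) were dosed at up to 76.7 uM final for 60 min at 37C. After a further 30 min incubation, cells were lysed, and phospho-KAP1 was detected by AlphaLISA after 6 hr at 25C.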
Potency means the concentration at half of the fitted maximal effect.

Structure (SMILES) | Potency
CC(=O)Nc1ccc(NC2=C(Cl)C(=O)c3ccccc3C2=O)cc1 | inactive
CC(C)NC(=O)c1ccc(COc2ccc(C(C)(C)C)cc2)o1 | inactive
CCS(=O)(=O)c1ccc(C(=O)Nc2ccccc2)c(Cl)c1Cl | 29.2 µM (active)
CC1CCCC(C)N1C(=O)COC(=O)Cc1ccc(Cl)cc1 (configuration not stated) | inactive
C=C(C)n1c(=O)n(Cc2ccccc2C)c2ccccc21 | inactive
C/C(CCC1CC(C)OC1=O)=N\NC(N)=S (configuration not stated) | inactive
COc1cc(/C=C2\SC(=S)N(C(C(=O)O)c3ccccc3)C2=O)ccc1O (configuration not stated) | inactive
CCn1c(N2CCN(CC(=O)c3c[nH]c4ccccc34)CC2)nc2c1c(=O)[nH]c(=O)n2C | inactive
NC(=O)C1CCN(Cc2nc3cc(C(F)(F)F)ccc3c(=O)[nH]2)CC1 | inactive
COc1ccc(CCn2c(S)nc3ccccc3c2=O)cc1 | 26 µM (active)
CCn1nc(C)c(/C=N/NC(=O)Cn2cncn2)c1C | inactive
Cc1ccc(C(C)C)c(OCCN2CCc3ccccc3C2)c1 | 32.8 µM (active)
C=CCN1C(=O)/C(=C/C(=O)OC)S/C1=N\NC(=O)c1ccccc1 | inactive
O=C1/C(=C/c2ccc(N3CCOCC3)o2)SC(=Nc2ccccc2)N1CCc1c[nH]c2ccccc12 | inactive
N#C/C(=C/c1ccc(F)cc1)C(N)=S | inactive
CC(C)C1CC(CCN)(c2ccccc2)CCO1 (configuration not stated) | inactive
CC(=O)/C(N=Nc1nc2c([nH]1)c(=O)n(C)c(=O)n2C)=C(\C)O | inactive
CNC(=S)N(CCO)Cc1cc2cc3c(cc2[nH]c1=O)OCCO3 | inactive
CCOC(=O)c1[nH]c(COC(=O)c2ccccc2NC(=O)c2ccco2)c(C(=O)OCC)c1C | inactive

Structure (SMILES) | Potency
CCOC(=O)c1c(CSc2ccsc2)n(C)c2cc(Br)c(O)c(CN(C)C)c12 | 46.3 µM (active)
O=C1CN(C(=O)NCC(=O)N[C@H](C(=O)O)c2ccccc2)c2ccccc2N1 | inactive
CSc1nc(SCC(=O)O)c2c3c(sc2n1)COC(C)(C)C3 | inactive
CC(C)CNS(=O)(=O)c1cc(C(=O)O)c(Cl)cc1Cl | inactive
CCN(CC)c1ccc2cc(-c3nc4ccccc4[nH]3)c(=O)oc2c1 | inactive
O=C(NCCCN1CCOCC1)c1ccc2c(c1)N(Cc1cccc(F)c1)C(=O)c1ccccc1S2 | 7.33 µM (active)
COC(=O)c1ccncc1C(=O)Nc1ccc(Oc2ncc(C(F)(F)F)cc2Cl)cc1 | inactive
O=C1NC(NS(=O)(=O)c2ccc(Cl)cc2)(C(F)(F)F)C(=O)N1CCc1ccccc1 (configuration not stated) | inactive
COc1ccc(-n2c(C)cc(=O)[nH]c2=O)cc1 | inactive
O=C(c1ccc(F)cc1)c1ccc(N2CCCCC2)cc1 | 29.2 µM (active)
Cn1c(=O)oc2cc(S(=O)(=O)N3CCc4ccccc43)ccc21 | inactive
Cc1ccnc(NC(=O)c2ccccc2NC(=O)c2ccccc2)c1 | inactive
COc1ccc(/C=N/Nc2nc(=O)[nH]nc2C)cc1OC | inactive
Clc1cccc(Cl)c1CSc1nnc(-c2ccncc2)s1 | inactive
CCOC(=O)c1ccccc1NC(=O)c1ccc2nc[nH]c2c1 | inactive
COc1cc(/C=C2\CCOC2=O)cc(OC)c1OC | inactive
N#Cc1c2c(c(-n3cnc4ccccc43)n3c1nc1ccccc13)CCC2 | inactive
O=C(CSc1nnc(CNC(=O)c2ccccc2)o1)NCCc1ccccc1 | inactive

From PubChem BioAssay AID493192 (National Center for Advancing Translational Sciences (NCATS), 2011)
